Sm TGR inh – inhibitors of Schistosoma mansoni thioredoxin glutathione reductase; AID 485364; 3% of 360,000 active; purified TGR, DTNB reduction, TNB absorbance 405 nm; Potency, µM (highest dose often 114 µM), for the others: at the top dose activity change, negative = inhibition, most hits filed as inhibitors; also: potency is read from the fitted curve at half-maximal effect; % is scaled to controls: 0 for no effect and ±100 for the full control effect; nearly all actives have a fitted effect of over 60% in size
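TGR 20 nM + NADPH 100 uM (dispensed conc.), cpd preinc 15 min RT; start with NADPH (500 uM addition) then DTNB (15 mM addition). Kinetic TNB absorbance, 405 nm filter. Four-parameter Hill fit across titration.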
HCV inh – blocks hepatitis C virus; Potency, µM (doses to about 41.8 µM), inactives show top-dose activity change, negative = inhibition, hits mostly inhibitors; Huh7.5.1 HCVcc-Cre infection, luciferase reporter, 44 h; AID 651820; 3.4% of 340,000 active; also: potency is read from the fitted curve at half-maximal effect; % is scaled to controls: 0 for no effect and ±100 for the full control effect
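Luciferase read-out (15 sec integration) after a 15 min room-temperature substrate step quantifies HCVcc-Cre infection. Cells, 1,000 per well, had compound added 4 h post-plating, then virus at ~0.5 moi, and were cultured 44 h.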
HCMV inh – human cytomegalovirus inhibition; HFF cells, HCMV-luciferase reporter, 72 h; hits give low values; activity change, negative = inhibition, % at 57.5 µM; 4.5% of 410,000 active; AID 1259415; in the data active = activity change below about -60%; inconclusive = no clear call, values can overlap the other calls; inactive = above about -39%; also: % is scaled to controls: 0 for no effect and ±100 for the full control effect
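Human foreskin fibroblasts infected with luciferase-reporter HCMV at MOI 1 PFU/cell, compounds at two doses. Luciferase measured 72 h post infection; normalized to buffer-only basal and Salinomycin (10uM) controls.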
Pf growth 48h – P. falciparum growth inhibition at 48 hours (one generation) | P. falciparum luciferase growth in erythrocytes, 48 h | Potency, µM (doses to about 28.7 µM), for inactives: at the top dose activity change, negative = inhibition, most hits filed as inhibitors | 5.9% of 310,000 active | AID 504832; also: potency is read from the fitted curve at half-maximal effect; % is scaled to controls: 0 for no effect and ±100 for the full control effect
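Here the parasites carry a stable luciferase gene and grow inside erythrocytes in Albumax-based RPMI medium with compound for one erythrocytic cycle. Activity is scored as loss of luminescent signal.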
SARS PLP yeast – blocks SARS-CoV papain-like protease in a yeast assay. 0.19% of 330,000 active. S. cerevisiae expressing SARS-CoV PLpro, growth rescue. AID 485353. Potency, µM (top dose mostly 32.9 µM), for the others: at the highest dose activity, positive = growth rescue, actives largely listed as activators; calls by dose curve; also: potency is read from the fitted curve at half-maximal effect; 0% is about no effect; nearly all actives have a fitted effect of over 55% in size
Pf growth 96h – P. falciparum growth inhibition at 96 hours; P. falciparum luciferase reporter growth, 96 h; Potency, µM (doses to about 28.7 µM), inactives show at the highest dose activity change, negative = inhibition, actives largely listed as inhibitors; 6.9% of 320,000 active; also: potency is read from the fitted curve at half-maximal effect; % is scaled to controls: 0 for no effect and ±100 for the full control effect
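Erythrocytes infected with luciferase-expressing P. falciparum were dispensed at 2% hematocrit and 0.05% parasitemia (final), then incubated with compounds 96 hours at 37 C in 5% CO2. Luminescence after detection reagent addition reported growth.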
* marks the source's active call; other numbers are inactive results; i = inactive; ? = inconclusive; . = no result shown; [ ] = remark or other dose. Most compounds without a hit are left out; they make up all but 15% or so of the library. Unless noted, calls follow the shape of the dose curve; as a rule, active = well fitted curve in the direction sought with a large enough effect; inconclusive = small, poorly fitted or top-dose-only effect, or another doubt; inactive = no such curve, though single readings can be large; an effect the other way counts as inactive or inconclusive.

SMILES	Sm TGR inh	HCV inh	HCMV inh	Pf growth 48h	SARS PLP yeast	Pf growth 96h
CCn1cc(C(=O)Nc2ccc(NC(=O)c3ccco3)cc2)c(=O)c2ccc(C)nc21	-6%	?	-7	22%	2%	6.6µM*
CC(=O)O[C@H]1C[C@@H]2CC[C@@H]3[C@H](CC[C@]4(C)C(=O)CC[C@@H]34)[C@@]2(C)C[C@@H]1OC(C)=O	5%	20%	.	?	-3%	?
CCc1[nH]nc2c1C1(CCN(C(=O)OCc3ccccc3)CC1)C(C#N)=C(N)O2	-14%	0%	19	-26%	-3%	0.19µM*
CCn1cc2nc(SCC(=O)Nc3cc(OC)cc(OC)c3)n(Cc3ccc(Cl)cc3)c(=O)c2n1	0%	.	-4	.	.	.
COc1ccc(CCNC(=O)c2cnc3sc(N4CCOCC4)nn3c2=O)cc1OC	1%	.	10	.	.	.
O=C(Nc1ccccc1O)c1ccc(NC(=O)C2CC2)cc1	-4%	-15%	358	2.1µM*	-7%	55%
Nc1cc2c(cc1Cl)-c1ccccc1C2=NO	.	5µM*	?	.	.	.
CCOC(=O)C(=O)C1=C(N2CCOCC2)/C(=C\c2ccc(F)cc2)CC1	28µM*	?	?	14%	0%	39%
COc1ccc(C2CC(c3ccccc3Br)=NN2c2ccc(S(N)(=O)=O)cc2)cc1 (centres undefined)	.	11µM*	18	.	4%	.
Cc1ccc(NC(=O)Cn2cc(C(F)(F)F)cc(Cl)c2=O)cc1Cl	-6%	6%	-14	20%	0%	59%
COc1cccc(C2=NOC(C(=O)NCCN3CCOCC3)C2)c1 (centres undefined)	-22%	20%	-18	?	-2%	8.3µM*
CCOC(=O)Cc1ccc(NC(=O)n2ncc3c(C)cccc32)cc1	7%	.	-74*	.	.	.
COc1ccc2cc(C(=O)NCCc3ccccc3)[nH]c2c1	-18%	-2%	-7	0%	-2%	66%
CCCN(CC(=O)Nc1cc(Cl)ccc1Cl)C(=O)CN1C(=O)C2CCCCC2C1=O (centres undefined)	-2%	-7%	-37	-10%	6%	?
COc1ccc(Cc2nc3ccc(C(=O)NCCCSC)cc3o2)cc1OC	-20%	1%	95	-15%	-5%	2.9µM*
COc1ccc(C2c3cc(OC)c(OC)cc3CCN2C(=O)c2cccc([N+](=O)[O-])c2)cc1OC (centres undefined)	-2%	-14%	-31	?	1%	9.3µM*
CC(C)c1ccc(S(=O)(=O)N(C)C2(C)CCS(=O)(=O)C2)cc1 (centres undefined)	-15%	-10%	2	56%	2%	30%
COc1ccccc1CNC(=O)CN1C(=O)NC2(CCCC2)C1=O	-2%	-4%	-9	9%	-20%	-6%
COc1ccc(CCNC(=O)CN(c2ccccc2)S(=O)(=O)N(C)C)cc1OC	3%	.	7	.	.	.
C/C(=N\NC(=O)c1cc(-c2cccs2)nc2ccccc12)c1ccccn1	8%	0.56µM*	-101*	?	-19%	?
Cc1ccc(NS(=O)(=O)c2c(F)cc(F)c(Cl)c2F)cc1S(=O)(=O)N1CCOCC1	.	2%	40	.	-2%	.
CC1CCN(S(=O)(=O)N2CCN(C(=O)c3ccc4c(c3)OCO4)CC2)CC1	-7%	6%	6	1%	-1%	?
CC(C)(C)C(=O)Nc1ccc(C(=O)NNC(=O)c2ccccc2)cc1	-4%	-12%	-14	46%	-9%	13µM*
O=C(Cn1nc(C(F)(F)F)c2c1CCC2)Nc1ccccc1C(F)(F)F	-16%	1%	6	-24%	3%	i
CCOC(=O)C1CCCN(C2=C(NS(=O)(=O)c3ccc(Br)cc3)C(=O)c3ccccc3C2=O)C1 (centres undefined)	?	?	20	5.2µM*	?	2.9µM*
COc1cc(NC(=O)CC2C(=O)N(c3cccc(C)c3)C(=O)N2Cc2ccco2)cc(OC)c1 (centres undefined)	50µM*	.	-32	.	.	.
COc1cccc(NC(=O)CSc2nc3ccccc3nc2N2CCOCC2)c1	-22%	?	?	-22%	-1%	?
O=C(Nc1ccc2oc(-c3cccc4c(Br)cccc34)nc2c1)c1ccc(F)cc1	-2%	.	-3	.	.	.

Screening data from PubChem BioAssay.
